Sampled rows, rich in hits. Any-hit rate of the full collection: about 5.7%.
HT1080 IDH1KD tx – toxicity to HT-1080 IDH1 knockdown cells (counter line); HT-1080 IDH1 knockdown viability, ATP luminescence, 48 h; Potency, µM (doses to about 46.1 µM), without a hit: top-dose activity, negative = toxicity, usual class: cytotoxic; 2% of 360,000 active;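 further: 0% = DMSO wells and -100% = cell-free medium wells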
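Knockdown cells (IDH1KD HT-1080) received compounds 2 h after plating at 750 cells/well and were kept 48 h at 37 °C in 5% FBS RPMI. A CellTiter-Glo luminescence read gave % activity for curve fitting.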
HT1080-NT tox – kills 2HG-producing HT-1080-NT fibrosarcoma cells; HT-1080-NT fibrosarcoma viability, CellTiter-Glo ATP luminescence, 48 h; 1.6% of 360,000 active; AID 686970; Potency, µM (top dose mostly 46.1 µM), inactives show at the highest dose activity, negative = less viability, hits mostly cytotoxic;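 further: NT is the 2HG producing partner of a matched IDH1 knockdown line; 0% = DMSO-treated cells and -100% = media-only wells without cells; nearly all actives have a fitted effect of over 55% in size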
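HT-1080-NT fibrosarcoma cells (2HG-overproducing), 750 cells/well in RPMI with 5% FBS, dosed after 2 h and incubated 48 h at 37C. CellTiter-Glo luminescence normalized to DMSO and no-cell wells; concentration-response curves fitted and classed.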
KB-3-1 tox – KB-3-1 parental cell cytotoxicity. Potency, µM (highest dose often 46.1 µM), usual class: cytotoxic. KB-3-1 viability, CellTiter-Glo ATP luminescence, 72 h. 1.4% of 400,000 active. AID 1347075; further: nearly all actives have a fitted effect of over 60% in size
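Screening of KB-3-1 cells (DMEM, 10% FBS, phenol-red free) ran from lowest to highest compound concentration; after 72 h at 37 °C viability was read luminescently and curves fitted.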
KB-V1 MDR tox – KB-V1 MDR subline cytotoxicity | KB-V1 MDR cells viability, CellTiter-Glo, 72 h | Potency, µM (top dose mostly 46.1 µM), actives largely listed as cytotoxic | 3.4% of 400,000 active | AID 1347076; further: nearly all actives have a fitted effect of over 60% in size
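Readout: CellTiter-Glo luminescence, 10 min after addition. Cells: KB-V1 MDR subline, 72 h at 37 degrees C with compound. Analysis: corrected, normalized data fitted to concentration-effect curves.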
The depositor's hits bear a star; i = inactive; ? = inconclusive; · = not tested or not shown. The call rests on the fitted dose curve; in most records, active means well fitted curve in the direction sought with a large enough effect; inconclusive means small, poorly fitted or top-dose-only effect, or another doubt; inactive means no such curve, though single readings can be large; an effect the other way counts as inactive or inconclusive. Unless noted, on the % scale 0 is the no-effect control and ±100 the full control effect; potency means the concentration at half of the fitted maximal effect.

SMILES	HT1080 IDH1KD tx	HT1080-NT tox	KB-3-1 tox	KB-V1 MDR tox
Cc1cc(C(=O)CSc2nnc(-c3ccccc3)n2Cc2ccc3c(c2)OCO3)c(C)n1C	8%	9%	i	i
COc1cc(/C=N/OCC(=O)Nc2ccc(OC(F)F)cc2)ccc1OCc1ccccc1	?	?	23µM*	8.2µM*
Nc1ccc(N(CCO)CCO)cc1	-8%	-15%	i	i
NCc1csc(Nc2ccc(C(=O)c3ccccc3)cc2)n1	?	?	5.8µM*	?
N#CC1=C(N)Oc2cc(N)ccc2C1c1cc(Br)cs1 (stereo unspecified)	2.9µM*	2.1µM*	8.2µM*	?
O[C@H]1C[C@H](c2ccccc2)N(Cc2cccs2)C[C@@H]1n1cc(-c2ccc(F)cc2)nn1	18µM*	23µM*	?	?
O=S(=O)(NCc1ccco1)c1ccc(S(=O)(=O)N2CCCCC2)cc1	1%	17%	i	16µM*
CCCCc1cc(=O)oc2cc(C)c3c(C)coc3c12	·	·	i	i
Cc1ccc2c(c1)N(C(=O)N1CCC(C(=O)Nc3cccc(F)c3)CC1)CCO2	·	·	i	i
CCCC(=O)N(Cc1cc(=O)[nH]c2ccccc12)c1ccc(OC)cc1	-13%	-2%	i	i
CCOC(=O)C1(C)C=C(Nc2cccc(C)c2)C(=O)N1c1ccccc1 (stereo unspecified)	·	·	i	i
CC(=O)c1sc(NC(=O)CSC(C)C(=O)Nc2cc(C)on2)nc1-c1ccccc1 (stereo unspecified)	-7%	6%	i	i
CC(C)Cc1nc(Nc2ccccc2C#N)c2nnn(Cc3ccccc3)c2n1	18µM*	?	i	?
O=C(CSCc1ccc(Br)cc1)Nc1ccc(S(=O)(=O)N2CCOCC2)cc1	-22%	-24%	i	21µM*
COc1cc(C(=S)N2CCCCC2)ccc1O	12%	7%	i	i
O=C(/C=C/c1ccc([N+](=O)[O-])cc1)c1ccccc(=O)c1O	5.8µM*	6.5µM*	?	1µM*
Nc1[nH]c(C(=O)c2ccccc2)c(-c2ccccc2C(F)(F)F)c1C(=O)NCCc1c[nH]c2ccccc12	?	?	?	i
O=C(CSc1nnc(-c2ccccc2)c(-c2ccccc2)n1)Nc1ccccc1Cl	·	·	i	?
CCOc1ccc(NS(=O)(=O)c2ccc(OCC(=O)N3CCCC3)cc2)cc1	16%	1%	i	i
O=S(=O)(c1cccc(Cl)c1)N1CCSc2ccccc21	-1%	-1%	i	i
Cc1cccc(/C=N/NC(=O)c2ccc(NC(=O)c3ccc(F)cc3)cc2)n1	-24%	-23%	i	i
Clc1ccc(CN2CCC(c3nc4ccc(Cl)cc4[nH]3)CC2)cc1	-26%	-10%	?	21µM*
Cc1ccc(S(=O)(=O)N2CCN(c3ncnc4sccc34)CC2)cc1C	?	?	?	5.2µM*
CCOc1ccc(C(=O)Nc2cc(S(=O)(=O)Nc3ccccc3Cl)ccc2N2CCOCC2)cc1	-2%	4%	i	6.5µM*
CC(NC(=O)C1CCN(C(=O)Nc2ccccc2)CC1)c1ccccc1 (stereo unspecified)	0%	-5%	i	i
SMILES	HT1080 IDH1KD tx	HT1080-NT tox	KB-3-1 tox	KB-V1 MDR tox
O=C(NC(=S)Nc1ccc(F)cc1)c1ccc2c(c1)OCCO2	-24%	-12%	13µM*	i
O=C(Nc1ccc(Cl)cn1)c1cccc2c(Br)cccc12	?	?	12µM*	i
COC(=O)Nc1nc(-c2ccccc2)c(C(=O)c2ccccc2)s1	?	?	0.16µM*	?
CN(C)C1(CNC(=O)c2cccc(S(=O)(=O)NCc3ccccc3)c2)CCCCC1	?	-6%	i	i
CCC(=O)Nc1nonc1-c1nc2ccccc2n1Cc1cccc2ccccc12	0.73µM*	?	0.92µM*	?
CCOc1ccc(CCNC(=O)c2cc3c(-c4ccc(OC)c(OC)c4)nn(C)c3s2)cc1OCC	·	·	i	23µM*
C(=C\c1ccco1)/C1=NN(c2ccccc2)C(c2ccco2)C1 (stereo unspecified)	-24%	-5%	i	?
Cc1ccc(CNC(=O)CN2C(=O)COc3ccc(S(=O)(=O)Nc4ccccc4)cc32)cc1	·	·	i	i
CCN(CC)CCN(Cc1cc2cc(C)ccc2[nH]c1=O)C(=S)Nc1ccccc1	17%	-12%	i	i
COc1cccc(/C=N/NC(=O)C(C)n2nc(C)c([N+](=O)[O-])c2C)c1O (stereo unspecified)	?	-27%	i	?
Cc1ccccc1NC(=O)c1ccc(CN2CCC(Cc3ccccc3)CC2)cc1	?	23µM*	?	15µM*
Clc1nnc2ccc(-c3ccccc3)nn12	17%	17%	23µM*	16µM*
COc1cccc(-c2cc(C(F)(F)F)n3ncc(C(=O)OC(C)C)c3n2)c1	·	·	i	i
CCN1CCN(Cc2ccc(NC(=O)c3cc(NC(=O)c4ccno4)cc(OC)c3)cc2C(F)(F)F)CC1	-21%	-23%	i	i
Cc1cccc(N2CCN(C(=O)c3cc(C)oc3C)CC2C)c1 (stereo unspecified)	-5%	-13%	18µM*	15µM*
CCN(CC)c1ccc(/C=N/N=C(N)N)c(O)c1	1.6µM*	1µM*	?	?
CC1CCCN(c2ccc([N+](=O)[O-])cc2C(=O)c2ccccc2)C1 (stereo unspecified)	2.9µM*	?	?	i
O=C(NCCc1ccc(Cl)cc1)c1nnc(Cc2ccc(F)cc2)o1	·	·	i	i
CC(C)(C)n1ncc2c(=O)n(CC(=O)NCc3ccccc3)cnc21	16µM*	16µM*	7.3µM*	?
Fc1ccc(COc2ccccc2CNCc2ccncc2)cc1	2%	0%	i	?
